An excerpt weighted towards active compounds, which were near 0.51% of everything screened.
E coli growth-1: inhibitors of Escherichia coli growth. OD600, 23 h; stronger effect = lower value. AID 1053175. hit rate 0.21% among 330,000. OD600 absorbance (test concentration not listed);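 active = OD600 absorbance below the run mean of sample wells minus 3.6 SD, in any replicate, cut at about 0.56 in these data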
AddAB inh: less growth of phage-infected E. coli with AddAB; inhibition, % at 11.9 µM; AID 435030; hit rate 0.29% among 330,000; E. coli expressing H. pylori AddAB, absorbance growth; in the data active = inhibition above about 12%;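 also: 0% = vehicle wells of infected cells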
phage Ecoli inh: E. coli growth loss with phage present; growth absorbance; inhibition, % at 11.9 µM; hit rate 0.26% among 360,000; in the data active = inhibition above about 11%
E coli growth-2: counter-screen for AddAB inhibitors: E. coli growth inhibition; E. coli V3065 growth, OD600 absorbance, 18 h; inhibition, % at 11.9 µM; hit rate 0.27% among 330,000;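 active = inhibition above the campaign's mean inhibition across all tested compounds plus 3 SD, cut at about 9.9% in these data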;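 also: uninfected addAB+ strain grown without phage in ampicillin broth; 0% = DMSO wells and 100% = ciprofloxacin 0.95 µg/ml wells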
Tat transport: E. coli Tat transport inhibition; E. coli MC4100 TorA-mCherry Tat export, fluorescence; inhibition, % at 10 µM; hit rate 0.036% among 340,000;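 active = mean replicate inhibition at least 50% and at least half of replicates individually reaching 50%; inconclusive = only one of the two criteria met; inactive = neither criterion met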;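 also: exported cargo escapes ClpAP degradation while cytoplasmic cargo is degraded and loses fluorescence; 0% = median of neutral control wells and 100% = median of NaSCN control wells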
* = called active by the depositor; ? = inconclusive; nt = not tested or not shown.

SMILES	E coli growth-1	AddAB inh	phage Ecoli inh	E coli growth-2	Tat transport
NCCOc1ccc(C23CC4CC(CC(C4)C2)C3)cc1	0.47*	-2	4	0	8
CCOC(=O)CN1C(=O)NC(CCc2ccccc2)C(C(=O)OC)C1C (centres undefined)	0.67	nt	nt	nt	nt
S=C1SCN(Cc2ccccn2)CN1Cc1ccco1	0.52*	1	0	0	-6
CCN1C(=Cc2ccc3ccccc3[n+]2CC)Sc2cc(C)ccc21	0.36*	nt	nt	nt	nt
CNC[C@H](Cc1ccccc1)NC[C@@H](Cc1cccc2ccccc12)NCCc1ccc(C)cc1	nt	-2	0	-2	4
CN(C)CCn1nnnc1SCC1=C(C(=O)O)N2C(=O)C(NC(=O)Cc3csc(N)n3)C2SC1 (centres undefined)	0.061*	nt	nt	nt	nt
CC(=O)NC(c1ccco1)c1ccc2cccnc2c1O (centres undefined)	nt	4	nt	-1	7
Cc1ccc(/C=N/NS(=O)(=O)c2ccc([N+](=O)[O-])cc2)o1	nt	3	3	-2	3
CC(=O)Nc1ccc2nc(SCC(=O)Nc3ccc(N4CCOCC4)c(Cl)c3)sc2c1	0.67	2	3	-3	-6
COc1ccc(-c2ccc3c(c2)S(=O)(=O)c2cccc(C(=O)NCC4CCCO4)c2C3=O)cc1OC (centres undefined)	0.67	nt	nt	nt	nt
CCN(CC)C(=O)C(=O)NN=Cc1ccc(Br)cc1	0.67	nt	nt	nt	nt
N#CC(c1ccc(Cl)cc1)c1ccc2c(C(F)(F)F)cc(C(F)(F)F)nc2n1 (centres undefined)	0.68	3	15*	2	-16
O=C1NCCCC1C(=O)N1CCCCC1 (centres undefined)	0.64	0	4	1	6
CC1CN(C(C)CO)C(=O)c2cc(NC(=O)CCN3CCOCC3)ccc2OC1CN(C)S(=O)(=O)c1ccc(F)cc1 (centres undefined)	0.68	nt	nt	nt	nt
O=C1CC(c2ccc(S(=O)(=O)NCc3ccncc3)cc2)CN1 (centres undefined)	0.73	4	13*	1	-8
O=C1CCC(c2ccc(-n3ccnc3)cc2)=NN1	0.48*	0	6	1	24
CC(=O)NC(c1cccs1)c1cc(F)c2cccnc2c1O (centres undefined)	0.66	1	7	-3	2
Oc1ccc(-c2nc(-c3ccc(F)cc3)c(-c3ccncc3)[nH]2)cc1	0.32*	0	3	1	-13
Cc1conc1NC(c1cccs1)c1ccc2cccnc2c1O (centres undefined)	nt	13*	nt	13*	nt
COCCN1C(=O)NC(c2cccs2)C(C(=O)OC)=C1C (centres undefined)	0.69	nt	nt	nt	nt
Nn1c(SCc2cccc(F)c2)nnc1-c1ccncc1	0.63	1	1	1	-5
Cc1cc(Nc2cccc(Cl)c2)nc(NCc2ccccc2)n1	0.46*	0	4	1	-2
c1ccc(Nc2ccccc2Nc2ccccn2)nc1	0.71	2	2	4	0
CSc1nc(N)nc2c1ncn2CC(=O)NCC(c1ccccc1)c1ccccc1	0.7	1	2	-2	4
CCOc1ccc(NS(=O)(=O)c2ccc(C(=O)NNC(=O)c3ccccc3O)cc2)cc1	0.52*	6	4	0	-11
SMILES	E coli growth-1	AddAB inh	phage Ecoli inh	E coli growth-2	Tat transport
Oc1ccc(CN2CCC(Cc3ccccc3)CC2)c2cccnc12	0.46*	nt	9	nt	nt
CCOC(=O)C(CC)Sc1nc2c(cnn2-c2ccc(F)cc2)c(=O)[nH]1 (centres undefined)	0.64	1	1	0	2
Cc1ccc(C=NNC(=O)CN2CCN(Cc3ccccc3)CC2)o1	0.61	nt	nt	nt	nt
C=CCn1c(CNc2ccc(C)cc2)nnc1SCC(=O)NN=Cc1ccc(O)cc1O	0.67	nt	nt	nt	nt
Cc1cc(Cl)ccc1NC(=S)NCCC(c1ccccc1)c1ccccc1	0.73	11	3	13*	10
CCN1/C(=C/c2ccc3cc(C)ccc3[n+]2CC)Sc2ccc3sccc3c21	0.33*	-1	nt	-3	-7
CCOc1cccc(/C=N/Nc2ccc(S(=O)(=O)N(CC)CC)cn2)c1O	nt	12	13*	12*	-5
COc1ccc(NC(=O)Nc2cccc([N+](=O)[O-])c2)cc1Cl	0.52*	2	6	-1	2
O=C(NN=C1CCCc2ccccc21)C(c1ccccc1)c1ccccc1	0.75	nt	nt	nt	nt
COc1ccc(-n2c(Cc3cccn3C)nnc2SCC(=O)Nc2ccc(C(C)=O)cc2)cc1	0.73	0	0	-1	56*
Cc1nn(C(C)C(=O)NC2C(=O)N3C(C(=O)O)=C(CSc4nnnn4C)CSC23)cc1Cl (centres undefined)	0.43*	-1	6	0	-16
Oc1c(Cl)cc(CN2CCCCC2)c2cccnc12	nt	8	nt	11*	-1
CCN(Cc1ccccc1)c1ccc(C=NN=C(N)N)cc1	0.5*	nt	nt	nt	nt
CC(C)CC(C(=O)O)N1C(=O)C2C3CC(C2C1=O)C1C(c2ccccc2)c2sc(=O)[nH]c2SC31 (centres undefined)	0.51*	4	5	1	-8
CCCOc1ccc(C(=O)NNC(=S)NC(C)=O)cc1	0.27*	4	7	-7	-19
Cc1nnc(SCC2=C(C(=O)O)N3C(=O)C(NC(=O)COc4ccccc4)C3SC2)s1 (centres undefined)	0.5*	nt	4	nt	-3
CCOC(=O)C1C2COc3ccccc3C2N2C(=O)N(c3ccc(F)cc3)C(=O)[C@]12C (some centres undefined)	0.66	nt	nt	nt	nt
O=C(Nc1cccs1)Nc1ccc(Br)cc1F	0.49*	5	11	4	-5
O=[N+]([O-])c1ccc(N/N=C/c2cccc(O)c2O)c(S(=O)(=O)N2CCOCC2)c1	nt	2	1	0	-7
CCOC(=O)c1cn(-c2ccc([N+](=O)[O-])cc2)c2cc(Cl)c([N+](=O)[O-])cc2c1=O	0.64	2	4	3	-3
COc1ccccc1C=NNC(=O)c1nnn(-c2nonc2N)c1-c1ccccc1	0.68	nt	nt	nt	nt
CC(=O)NC(CC(=O)N(C)Cc1cccc(Cl)c1Cl)c1ccccc1 (centres undefined)	0.54*	1	2	3	-8
O=c1[nH]c(=O)n(C2CC(O)C(CO)O2)cc1F (centres undefined)	0.062*	nt	nt	nt	nt
Cc1nc(N)nc(N)c1Oc1ccc(Cl)cc1	0.52*	nt	4	nt	-2
Cc1ccsc1C(=O)Nc1nnc(-c2ccco2)o1	0.41*	3	11	-1	7
C[C@]12CCC3c4cc(O)c(O)cc4CCC3C1CCC2O (some centres undefined)	0.62	nt	nt	nt	nt
O=C(NCc1ccccc1)C(=O)NCC1OCCN1S(=O)(=O)c1cccs1 (centres undefined)	0.68	-1	2	0	-5
O=C(NN=Cc1ccc([N+](=O)[O-])o1)C(O)c1ccccc1 (centres undefined)	0.44*	nt	nt	nt	nt
CCCCN(C)CCn1c(=S)[nH]c2ncccc2c1=O	0.68	0	4	3	51*

Compound activity as filed in PubChem BioAssay.
